Screening results (PubChem)
Compounds with a hit are over-represented: about 2.1% of the library has one in this group of screens.
Abeta yeast res: compounds reversing amyloid beta toxicity in yeast | yeast expressing A-beta42, growth rescue, OD600, 48 h; response scale: 0% DMSO, 100% iron-clioquinol control | actives 0.063% (n = 410,000) | Potency, µM (series often up to 46.1 µM), actives largely listed as activators; note: nearly all actives have a fitted effect of over 55% in size
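Yeast A-beta toxicity model in growth medium with pinned compounds, 48 h at 30 C; growth read as absorbance at 600 nm. Normalized to FeCl3/clioquinol equimolar mix (positive) and DMSO (negative).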
TDP-43 yeast inh: rescues yeast growth from TDP-43 toxicity; TDP-43 expressing yeast growth rescue, BacTiter-Glo, 24 h; Potency, µM (titrated, usually from 46.1 µM), actives largely listed as activators; actives 1.8% (n = 410,000); AID 652104; note: nearly all actives have a fitted effect of over 50% in size
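Luminescence from BacTiter-Glo reports growth of TDP-43-expressing yeast after 24 hr at 30 deg C with compound. Cells were raffinose-pregrown to mid-log, then seeded in galactose medium at OD600=0.02.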
FUS yeast rescue: suppressors of FUS proteinopathy in yeast | S. cerevisiae FUS-expressing, growth rescue, OD600, 24 h | Potency, µM (highest dose often 76.6 µM), most hits filed as activators | actives 0.24% (n = 390,000); note: nearly all actives have a fitted effect of over 55% in size
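Steps: raffinose overnight preculture; dilution to OD 0.005 in 2% galactose minimal medium; compound addition (concentration series); 24hr at 30C, 99% humidity; absorbance read at 600 nm.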
aSyn rescue: rescues yeast growth from alpha-synuclein toxicity | Potency, µM (top dose mostly 46.1 µM), usual class: activators | Yeast expressing alpha-synuclein, growth rescue, BacTiter-Glo, 24 h | actives 0.14% (n = 370,000); note: nearly all actives have a fitted effect of over 65% in size
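Readout is rescue of growth in alpha-synuclein-expressing yeast, so inhibitors of toxicity appear as activators. Growth after 24 hr at 30 deg C in galactose medium is quantified by luminescence.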
Hits are given with their value; 0 = inactive; ? = inconclusive; - = no result shown; ! = a repeat was not active; [ ] = remark or other dose. Calls come from the whole dose curve; as a rule, active = well fitted curve in the direction sought with a large enough effect; inconclusive = small, poorly fitted or top-dose-only effect, or another doubt; inactive = no such curve, though single readings can be large; an effect the other way counts as inactive or inconclusive.

SMILES	Abeta yeast res	TDP-43 yeast inh	FUS yeast rescue	aSyn rescue
COc1ccc(NC(=O)/C=C\C(=O)N(c2ccc(C(C)C)cc2)C(C(=O)NCc2ccco2)c2ccc(C)cc2)cc1 (stereo unspecified)	0	0	4.5µM	-
COc1cccc(Oc2cncnc2-c2ccc(OC)cc2O)c1	0	20µM	0	?
CCOc1ccccc1NC(=O)c1sc2nc(C)nc(N3CCOCC3)c2c1C	0	7.94µM	0	0
N#Cc1ccc(OCC(=O)N/N=C/C2CC=CCC2)cc1 (stereo unspecified)	0	0	0	0
CCc1nc(SCc2cc(=O)[nH]c3ccccc23)c2c(C)c(C)sc2n1	0	0	0	0
Cc1nnc(NC(=O)c2ccc(S(=O)(=O)N(C)Cc3ccccc3)cc2)o1	?	18µM	0	?
CCCCOc1ccc(C(=O)NC2CCCCN(Cc3cccc(Cl)c3)C2=O)cc1 (stereo unspecified)	-	-	0	-
Cc1ccc(NC(=O)CSc2nc(=O)n(Cc3ccncc3)c3c2CCC3)cc1Cl	0	0	0	-
N#Cc1ccc(OS(=O)(=O)c2ccc(-c3ccon3)s2)cc1	0	13µM	0	0
NNc1ccc(Cc2ccc(Cl)cc2Cl)nn1	0	0	0	0
COc1ccc(/C=N/NC(=S)SC)cc1OC	?	35µM	0	0
O=C1CC(N2CCN(Cc3ccc4c(c3)OCO4)CC2)C(=O)N1Cc1ccc(N2CCCC2=O)cc1 (stereo unspecified)	0	0	0	0
Clc1cccc(-c2nc3ccc(Br)cn3c2Cc2ccccc2)c1	0	?	0	0
CCN1C(=O)[C@H]2[C@@H](c3ccc(-c4cccc(Cl)c4)cc3)N[C@@](Cc3ccccc3)(C(=O)OC)[C@H]2C1=O	0	0	14µM	0
Cc1nc(C)c(-c2ccc(SCc3cccc(F)c3)nn2)s1	0	20µM	0	0
CCOC(=O)c1cnc2ccc(OCC)cc2c1N1CCN(c2ccccc2OC)CC1	0	35µM	0	0
COc1ccc(CNC(=O)c2ccc3c(c2)N=C(C)c2c(C)ccc(C)c2S3)cc1	0	13µM	?	0
N=c1nc(N)nc2n1NC(c1ccc(F)cc1)=CS2	0	11µM	0	13µM
COc1ccc(Br)cc1CN(C)C(=O)CNC(=O)c1ccc2ccccc2c1	0	22µM	0	0
Cc1ccc(S(=O)(=O)N2CCCCC2)cc1C(=O)Nc1ccc(S(=O)(=O)Nc2ncccn2)cc1	0	0	0	0
COc1ccc(CC(=O)NCCS(=O)(=O)N2CCN(c3ccccc3)CC2)cc1	0	0	0	0
COC(=O)c1ccc(-n2c(CCC(=O)O)ccc2-c2ccc(C)cc2)cc1	0	0	0	0
C/C(=N/Nc1ncc(Br)cn1)c1ccc(Br)cc1	0	28µM	0	0
O=C1CN2CCC1C/C2=C\c1ccnc2c(Cl)cccc12 (stereo unspecified)	0	0	0	0
COc1ccc(NC(=O)CN(C)C(=O)c2cc3c(s2)CCCCC3)cc1	0	28µM	0	0
SMILES	Abeta yeast res	TDP-43 yeast inh	FUS yeast rescue	aSyn rescue
C=CCOn1c(C)c(C(C)=O)c2c3no[n+]([O-])c3ccc21	0	7.1µM	0	0
CC(C)(C)c1cnnn1-c1ccc(C(=O)CCl)cc1	0	8.9µM	0	0
COc1ccc(NC(=O)C2CC(c3ccccc3Cl)=NO2)cc1 (stereo unspecified)	0	11µM	0	0
Nc1nc2ccc(Oc3ccccc3)cc2s1	0	11µM	-	0
Cc1cccc(COC[C@H](CC(C)C)N2CCN(C(=O)c3ccc(C(C)(C)C)cc3)CCC2=O)c1	0	22µM	?	0
CCSC1=N/C(=C\c2ccccc2)C(=O)N1c1ccc(OC)cc1	0	0	0	0
COc1ccc(OC)c(/C=C/C(=O)N2CCN(S(=O)(=O)c3cc(C)ccc3C)CC2)c1	0	0	32µM	0
NS(=O)(=O)c1cccc(NC(=O)CC2(CC(=O)O)CCCC2)c1	0	0	0	0
Cc1ccc(SCCNC(=S)Nc2ccc(C)c(C)c2)cc1	0	0	0	0
CC(C)[C@H](N)C(=O)NC[C@H](CC(=O)NC[C@H]1CC[C@H](C(=O)O)CC1)c1ccc(Cl)cc1	0	0	0	0
COc1cc(OC)c2ccc(=O)oc2c1C(CCN1CCCCC1)c1ccc(N(C)C)cc1 (stereo unspecified)	0	0	0	0
COc1cc(OC)c(OC)cc1/C=N/NC(=O)c1ccc(CSc2nc(C)cc(C)n2)cc1	0	0	0	0
S=c1[nH]c2ccccc2n1CCOc1ccccc1	11µM	?	0	0
CN1C(=S)SC(/[N+]([O-])=C\c2cccs2)C1(C)C (stereo unspecified)	0	0	0	0
N/C(=N\OC(=O)c1cccc(Br)c1)c1ccccc1	0	13µM	0	0
Cn1ccc2c(-c3ccc(F)nc3)cc3c(c21)C1CCC3O1 (stereo unspecified)	0	?	0	0
CCCCCCC1CCC(C(=O)NC(C(=O)O)C(C)C)CC1 (stereo unspecified)	0	20µM	0	-
O=C(Nc1ccccc1N1CCN(C(=O)c2ccc(Cl)cc2)CC1)c1ccc2c(c1)OCO2	0	6.31µM	?	-
O=C(CSc1nc2ccccc2c(=O)n1CC1CCCO1)Nc1ccccc1 (stereo unspecified)	0	0	0	0
Cc1cccc(N2CCN(C(=O)C3CCCN(C(=O)c4cc5sccc5n4C)C3)CC2)c1C (stereo unspecified)	0	0	?	-
CCN(CC(=O)Nc1ccccc1OC)CC(=O)Nc1ccccc1C(F)(F)F	0	0	0	0
Cc1ccc(Nc2ncnc3onc(C)c23)cc1Cl	0	35µM	0	-
CCN(CC(=O)Nc1ccc(OC)cc1)CC(=O)Nc1cccc(C#N)c1	0	0	0	0
Cc1cc(-c2csc(N)n2)c(C)n1C	0	0	0	0
COc1ccc2nc(N(Cc3cccnc3)C(=O)Cc3ccccc3)sc2c1	0	32µM	0	-
SMILES	Abeta yeast res	TDP-43 yeast inh	FUS yeast rescue	aSyn rescue
O=C(COCc1cc(-c2cccs2)on1)Nc1cc(Cl)ccc1O	0	0	0	-
CCOC(=O)N1CCN(C(=O)c2ccc3oc(CCCc4ccccc4)nc3c2)CC1	0	16µM	0	0
Cc1nc(N2CCC(C)CC2)c2c(C)c(C(=O)Nc3ccc4c(c3)OCCO4)sc2n1	0	7.1µM	0	0
COc1ccc(-c2nc3n(c(=O)c2C#N)CCCS3)cc1	?	15.8µM	0	0
COCCNC(=S)N1CCN(c2nc(-c3ccccc3)cs2)CC1	0	0	0	0
C/C(=N/OC(=O)c1ccc(C)cc1)c1cccs1	0	0	0	0
Cc1ccc(Nc2c(-c3ccc(N4CCOCC4)cc3)nc3cnccn23)cc1	0	0	?	0
O=C(CCn1c(=O)c2cccn2c2cccnc21)N1CCN(c2cccc(Cl)c2)CC1	0	20µM!	0	0
Cc1ccc(Cl)cc1N1CCN(C(=O)CCn2c(=O)c3cccn3c3cccnc32)CC1	0	?	0	-
COc1ccccc1OCC(=O)NCc1nc(-c2ccc(Cl)cc2)no1	0	0	0	-
Cc1ccc(CCNC(=O)c2sc3nc4n(c(=O)c3c2C)CCCC4)cc1	0	15.8µM	0	-
Cc1ccc2nc(-c3cccc(Br)c3)c(Cc3cccc(Cl)c3)n2c1	0	35µM	0	0
